We go through 50 compounds from PubChem BioAssay AID2685 (National Center for Advancing Translational Sciences (NCATS), 2010).

About 2,100 (0.66%) of roughly 320,000 compounds were called active. Inconclusive results (about 53%) are left out. Calls come from the whole dose curve; as a rule, active = well fitted inhibition curve with a large enough effect in the signal ratio, with a control signal flat (not every such curve was filed as active); inconclusive = small, poorly fitted or top-dose-only effect, or effect the other way, or a change in a side signal; inactive = flat fitted curve, though single readings scatter; the % refers to the signal ratio. The entries come from a sample that favours actives as a whole.
Potency is the fitted concentration of half-maximal effect.

This assay can be described thus: qHTS Assay for Lipid Storage Modulators in Drosophila S3 Cells.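 For cell number change: cells counted by Cell Tracker Red CMTPX staining in the red channel.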 For lipid storage change, negative = inhibition: % is set by controls: 0 for no effect and ±100 for the full control effect. The settings on record: BODIPY lipid droplet fluorescence, 18-24 h, cells fed with added oleic acid; cell number change: measured here: cell count max response; series mostly up to 46.1 µM. Put shortly: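 Laser-scanning cytometry quantifies lipid droplet accumulation (500–530 nm total intensity; droplet/cell object ratio) in oleic acid-fed (400 uM added) Drosophila S3 cells treated with a concentration series. 20 uM Triacsin C defined 100% inhibition.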
For orientation: qHTS replaces the single test concentration by a dilution series.
As to `O=C(N/N=C/c1ccco1)c1cc(C2CC2)nc2ccccc12`, the Potency result was “inactive” and the cell number change is -1.9%.

Consider `O=C(CCN1C(=O)/C(=C\c2cccs2)SC1=S)Nc1nccs1`, for which the Potency result was “inactive” and the cell number change was -0.135%.

Take `Cc1cc2oc(=O)cc(CNc3ccccc3F)c2cc1O`: the Potency entry was “inactive” and the cell number change was found to be -14.4%.

Consider `O=[N+]([O-])c1cccc(-c2nnc3n2CCCCC3)c1`, for which the Potency entry was “inactive” and the cell number change was 8.75%.

For the compound `O=S(=O)(NCc1cccnc1)c1ccc(Br)c2ccccc12`, the Potency entry is “inactive” and the cell number change was 10.4%.

`COc1ccc(OC)c(CNc2ncc(-c3ccc(F)cc3)n2C)c1`: the Potency was 32.6 µM (active) and the cell number change stood at -16.1%.

With `CCC(C(=O)NC(C)(C)C)N(Cc1ccccc1Cl)C(=O)c1snc(C(N)=O)c1N` (stereo not drawn), the Potency result was “inactive” and the cell number change came to -22.3%.

`CC1(C)N=C(/C=N/O)C=[N+]1[O-]`: the Potency was 6.51 µM (active) and the cell number change was -9.07%.

Turning to `COc1ccc(C(=O)NN)cc1`, the Potency result is “inactive” and the cell number change is 15%.

Regarding `O=C(Nc1ccc(Cl)c(Cl)c1)OCCNC(=O)c1ccncc1`, the Potency entry is “inactive” and the cell number change came to 19.3%.

Regarding `CC1CC(NC(=O)c2cc3c(=O)n4ccccc4nc3n2C)CC(C)(C)C1` (stereo not drawn), the Potency was 18.4 µM (active) and the cell number change is 3.3%.

In the case of `COc1ccccc1-n1c(SCC(=O)N2CCCCC2)nc(O)c(Cc2ccccc2)c1=O`, the Potency entry is “inactive” and the cell number change turned out to be -4.53%.

As for `COCCCn1c(C(=O)NC2CCCCC2C)cc2c(=O)n3cccc(C)c3nc21` (stereo not drawn), the Potency was 20.6 µM (active) and the cell number change stood at 8.96%.

Turning to `COc1ccc(C(=O)N2CCC(=O)N(C(CO)Cc3ccccc3)CC2)cc1` (stereo not drawn), the Potency result was “inactive” and the cell number change is -2.26%.

For `Cc1ccc(C(=O)NCC(c2ccco2)N2CCCCC2)s1` (stereo not drawn), the Potency result was “inactive” and the cell number change is 20.8%.

With `CC(C)Cn1c(=O)c2sccc2n2c(CCCC(=O)NC3CCN(Cc4ccccc4)CC3)nnc12`, the Potency entry was “inactive” and the cell number change is 6.76%.

For the compound `COC(=O)CNC(=O)C(NC(=O)c1ccc(Cl)cc1)C(C)C` (stereo not drawn), the Potency is 25.9 µM (active) and the cell number change is 12.5%.

On to `CCC(C)[C@H](NC(=O)NCc1ccccc1Cl)C(=O)O` (stereo partly drawn), for which the Potency is 29.1 µM (active) and the cell number change is -0.143%.

In the case of `CCOC(=O)N/N=C/c1ccc(OC)c(O)c1`, the Potency result is “inactive” and the cell number change was 4.89%.

`O=C(CSc1cn[nH]n1)Nc1ccccc1F`: the cell number change amounted to 16.5% and the lipid storage change, negative = inhibition is -23.4% [at 0.0737 µM] (inactive).

On to `CC(C)(C)n1ncc2c(=O)n(Cc3c(F)cccc3Cl)cnc21`, for which the Potency result is “inactive” and the cell number change was 4.75%.

For `COc1ccc(CC(=O)Nc2ccccc2C(=O)NCCc2ccccc2)cc1`, the Potency entry was “inactive” and the cell number change is 7.51%.

As for `COc1ccc(-c2onc3ccc(Cl)cc23)cc1`, the Potency entry was “inactive”.

For the compound `CCOC(=O)C1CCCN(C(=O)C2CCN(S(=O)(=O)c3c(C)noc3/C=C/c3ccccc3F)CC2)C1` (stereo not drawn), the Potency entry is “inactive” and the cell number change was determined as 2.99%.

`CCOc1ccccc1OCC(=O)NN1Cc2ccccc2C1=N`: the Potency result was “inactive”.

With `FC(F)(F)c1cccc(-c2ccn3ncnc3n2)c1`, the Potency result is “inactive” and the cell number change was 16.1%.

With `Cc1c(C(=O)NCc2cccnc2)oc2ccc(S(=O)(=O)N3CCCCCC3)cc12`, the Potency entry was “inactive”.

In the case of `CCOC(=O)N1CCC(NC(=O)c2oc3c(F)cccc3c2C)CC1`, the Potency entry is “inactive” and the cell number change is -4.45%.

As to `Cc1ccc(N(C(=O)CCC(=O)Nc2cc(C)on2)C(C(=O)NC2CCCC2)c2ccccc2)cc1` (stereo not drawn), the Potency entry was “inactive” and the cell number change is -13.1%.

Consider `CC(=O)c1ccc(NC(=O)CCNC(=O)c2ccccc2Cl)cc1`, for which the Potency entry was “inactive”.

In the case of `COc1ccc(CC(=O)Nc2nc(-c3ccc(OC)c(OC)c3)cs2)cc1OC`, the Potency entry is “inactive” and the cell number change was found to be -7.98%.

On to `CCNC(=S)NCc1ccc2[nH]c(C)cc2c1`, for which the Potency entry was “inactive” and the cell number change came to 15.9%.

For the compound `CC(C)NC(=O)CN(Cc1ccccc1)S(=O)(=O)c1ccccc1`, the Potency result is “inactive” and the cell number change is 1.76%.

On to `COc1ccc(NC(=O)C2=CC(c3ccco3)=NS(=O)(=O)N2C)cc1`, for which the Potency entry is “inactive” and the cell number change was 15%.

Turning to `Cn1ccs/c1=N\C(=O)Nc1cccc(Cl)c1`, the Potency result is “inactive” and the cell number change was 1.31%.

As to `COC(=O)c1ccc(NS(=O)(=O)c2c(C)[nH]c(C)c2C(=O)N2CCCC2)cc1`, the Potency result is “inactive” and the cell number change was determined as -16.1%.

For `O=C(NCCN1CCN(C(=O)c2ccc([N+](=O)[O-])cc2)CC1)C(=O)NCc1ccccc1`, the Potency result was “inactive” and the cell number change was -7.25%.

In the case of `CCn1cnc2c(Nc3cc(F)cc(F)c3)nc(C#N)nc21`, the Potency was 0.651 µM (active) and the cell number change amounted to -24.3%.

For `CC(C)CN=C(NS(=O)(=O)c1ccccc1)C(Cl)(Cl)Cl`, the Potency was 18.4 µM (active).

Regarding `CCOc1ccc(Nc2cc3n(c(=O)n2)CCc2cc(OC)c(OC)cc2-3)cc1`, the Potency entry was “inactive” and the cell number change is -17.4%.

For `COC(CNC(=O)c1ccc(CS(=O)(=O)c2ccc(C)cc2)o1)OC`, the Potency entry is “inactive” and the cell number change was 23.5%.

For the compound `CCOC(=O)C1(C)NC(c2cccc(C)c2)C2C(=O)N(c3ccccc3)C(=O)C21` (stereo not drawn), the Potency entry is “inactive” and the cell number change is 1.72%.

Consider `O=C(Cc1c(Sc2ccccc2)c2ccccc2n1Cc1ccccc1)NCCO`, for which the Potency was 13 µM (active).

For the compound `Cc1ccc(NC(=O)CS(=O)CC(=O)NCCCc2ccccc2)cc1Cl` (stereo not drawn), the Potency entry was “inactive”.

Consider `COc1ccccc1COC(=O)c1ccc(S(=O)(=O)N2CCOCC2)cc1`, for which the Potency entry was “inactive” and the cell number change is -3.67%.

With `COc1ccc(S(=O)(=O)NNC(=O)C2COc3ccccc3O2)cc1[N+](=O)[O-]` (stereo not drawn), the Potency result is “inactive” and the cell number change is 4.36%.

On to `Cc1ccc(NC(=S)N2CCC(N(C)CC3CCCO3)CC2)cc1C` (stereo not drawn), for which the Potency entry was “inactive” and the cell number change is 5.03%.

`COc1ccc2nc(SCC(=O)NC3CCCCC3C)[nH]c2c1` (stereo not drawn): the Potency is 29.1 µM (active) and the cell number change was 1.48%.

`CN(C)S(=O)(=O)c1ccc(NC(=O)c2ccc([N+](=O)[O-])cc2)cc1`: the Potency entry is “inactive” and the cell number change turned out to be -1.07%.

For the compound `O=C1CCCN1c1ccc(S(=O)(=O)N2CCCCC2)cc1[N+](=O)[O-]`, the Potency entry was “inactive” and the cell number change was determined as 14.2%.
